# Data as given in ChEMBL document CHEMBL3988442, “University of Dundee, Small-Polar-MMV Screening Library” (2021).
# About 1,000 (1.4%) of roughly 69,000 compounds showed an effect of 50% or more. The sample holds strong results, similar compounds and a random draw of the others, so the mix is not that of the screen.
# System: Leishmania donovani
# Test: Leishmania intramacrophage assay
# Format: functional, organism-based
# Design: scale not given: in the data most compounds retested in dose-response had high values
smiles,measurement,setting,value
OCc1ccc(-c2nccn2CCc2nc3c(s2)CCCC3)o1,Percent Effect,"30.3 µM, […]",-3.192%
O=C(NCCc1ccn(-c2ccc(F)cc2)n1)C1CCCOC1 (centres undefined),Percent Effect,"30.3 µM, […]",11.22%
CC(NC(=O)N(C)C1CC1)c1ccc(Oc2cccnc2)c(F)c1 (centres undefined),Percent Effect,"30.3 µM, […]",4.744%
CC(NC(=O)CN(C)C(C)C)c1ccc(Oc2cccnc2)c(F)c1 (centres undefined),Percent Effect,"30.3 µM, […]",51.39%
CCN(CC)C(=O)NC(C)c1ccc(Oc2cccnc2)c(F)c1 (centres undefined),Percent Effect,"30.3 µM, […]",-9.456%
C=C(C)COc1cccc(C(=O)N(CC)Cc2noc(C)n2)c1,Percent Effect,"30.3 µM, […]",17.93%
Cc1nc[nH]c1CN(Cc1ccccc1)C1CC(C)(C)NC(C)(C)C1.O=C(O)CC(O)(CC(=O)O)C(=O)O,Percent Effect,"30.3 µM, […]",45.23%
Cc1nc[nH]c1CN(Cc1ccccc1F)C1CC(C)(C)NC(C)(C)C1.O=C(O)CC(O)(CC(=O)O)C(=O)O,Percent Effect,"30.3 µM, […]",53.75%
Cc1cc2c(N)nc(=O)n(CC(=O)Nc3ccccc3)c2s1,Percent Effect,"30.3 µM, […]",6.295%
Cc1cc2c(N)nc(=O)n(CC(=O)Nc3cccc(Cl)c3)c2s1,Percent Effect,"30.3 µM, […]",52.64%
COc1cccc(NC(=O)Cn2c(=O)nc(N)c3cc(C)sc32)c1,Percent Effect,"30.3 µM, […]",12.79%
Cc1nc(CN2CCN(C(=O)NC(C)Cn3ccnc3)CC2)cs1 (centres undefined),Percent Effect,30 µM,14.72%
CNC(=O)C1CCN(CC(=O)Nc2cc(C(C)C)no2)CC1,Percent Effect,30 µM,21.46%
CS(=O)(=O)NCc1noc2c1CN(C(=O)C1CCC1)CC2,Percent Effect,"30.3 µM, […]",11.5%
CCN1CC(CN(C)Cc2nc(-c3ccc(F)cc3)oc2C)CC1=O (centres undefined),Percent Effect,"30.3 µM, […]",13.51%
CCN1CC(CN(C)Cc2nc(-c3ccoc3)oc2C)CC1=O (centres undefined),Percent Effect,"30.3 µM, […]",-10.15%
CCN1CC(CN(C)Cc2nc(-c3ccc(C)o3)oc2C)CC1=O (centres undefined),Percent Effect,"30.3 µM, […]",59.94%
CN(C)C(=O)C1(c2cnccn2)CCCN1C(=O)Cc1ccsc1 (centres undefined),Percent Effect,"30.3 µM, […]",25.36%
CCn1c(C)nc2cc(NC(=O)CC3CCN(S(C)(=O)=O)CC3)ccc21,Percent Effect,"30.3 µM, […]",32.47%
CC(C)CCN1Cc2c(C(=O)O)ncn2-c2ccccc2S1(=O)=O,Percent Effect,"30 µM, 30.03 µM",-20.47%
CCN1Cc2c(C(=O)NC)ncn2-c2ccccc2S1(=O)=O,Percent Effect,"30.3 µM, […]",2.291%
CNC(=O)c1ncn2c1CN(CCC(C)C)S(=O)(=O)c1ccccc1-2,Percent Effect,"30.3 µM, […]",54.17%
COc1ccc(CNC(=O)c2ccoc2CN2CCNC(=O)C2)cc1,Percent Effect,"30.3 µM, […]",-8.396%
CC(C)N(C)Cc1cn2c(n1)CN(C(=O)c1ccc[nH]1)CC2,Percent Effect,"30.3 µM, […]",13.65%
Cc1cc(-c2cnc(C(C)C)nc2CN(C)C(=O)c2ccccn2)on1,Percent Effect,"30.3 µM, […]",10.54%
CC(C)N(C)CCCNC(=O)c1cnn(C(C)(C)C)c1C(F)(F)F,Percent Effect,"30.3 µM, […]",10.25%
O=C(c1ccncc1)N1CCC(Oc2cccc(C(F)(F)F)c2)CC1,Percent Effect,"30.3 µM, […]",7.291%
FC(F)(F)c1cccc(OC2CCN(Cc3ncc[nH]3)CC2)c1,Percent Effect,"30.3 µM, […]",17.17%
OC1(CN2CCC(Oc3cccnc3)CC2)CNCCOC1 (centres undefined),Percent Effect,"30.3 µM, […]",-1.613%
OC1(CN2CCCC2)COCCN(c2cc(C(F)(F)F)ccn2)C1 (centres undefined),Percent Effect,"30.3 µM, […]",29.85%
OC1(CN2CCC(Oc3cccc(C(F)(F)F)c3)CC2)CNCCOC1 (centres undefined),Percent Effect,"30.3 µM, […]",78.32%
OC1(CN2CCC(Oc3cccc(C(F)(F)F)c3)CC2)CCNC1 (centres undefined),Percent Effect,"30.3 µM, […]",100.3%
CC(N)C(=O)N1CCC(Oc2cccc(C(F)(F)F)c2)CC1 (centres undefined),Percent Effect,"30.3 µM, […]",75.62%
OC1(CNCCN2CCc3ccccc32)CNCCOC1 (centres undefined),Percent Effect,"30.3 µM, […]",12.43%
Nc1cc(C(=O)N2CCC(Oc3cccc(C(F)(F)F)c3)CC2)ccn1,Percent Effect,"30.3 µM, […]",3.315%
FC(F)(F)c1cccc(OC2CCN(Cc3ccccn3)CC2)c1,Percent Effect,"30.3 µM, […]",-24.32%
FC(F)(F)c1cccc(OC2CCN(Cc3c[nH]cn3)CC2)c1,Percent Effect,"30.3 µM, […]",0.2013%
OC1(CN2CCN(c3cccc(C(F)(F)F)c3)CC2)CNCCOC1 (centres undefined),Percent Effect,"30.3 µM, […]",51.12%
CCC[C@H]1CN(S(C)(=O)=O)C[C@@H]1NC(=O)CCCn1ccnc1,Percent Effect,"30.3 µM, […]",-3.317%
CC(C)CCN(C)C(=O)c1cc(CN2CCC(O)CC2)on1,Percent Effect,"30.3 µM, […]",25.01%
O=C(CS(=O)(=O)Cc1nnnn1C1CC1)NCC1CC1,Percent Effect,"30.3 µM, […]",7.259%
Cc1ccc2cccc(C(=O)NCC3CCN(C(C)C)C3)c2n1 (centres undefined),Percent Effect,"30.3 µM, […]",6.487%
Cc1cccc(CN2CCC3(CCN(c4ccccn4)C3)C2=O)c1.O=C(O)C(F)(F)F (centres undefined),Percent Effect,"30 µM, 30.03 µM",41.53%
CC1=N[C@@]2(CC[C@@H]3CN(Cc4ccccc4F)C[C@@H]32)C(=O)N1CC1CC1.O=C(O)C(F)(F)F,Percent Effect,"30 µM, 30.03 µM",16.75%
CN1CCN(C)c2cc(NC(=O)c3cc[nH]n3)ccc2C1,Percent Effect,"30.3 µM, […]",24.5%
COc1ccc(OC)c(C2CCN(C(=O)CCc3n[nH]c(N)n3)C2)c1 (centres undefined),Percent Effect,"30.3 µM, […]",25.04%
NC(=O)CCSCc1cc(Br)cc2cccnc12,Percent Effect,"30.3 µM, […]",18.7%
CNC(=O)NC(=O)CCSCc1cc(F)cc2cccnc12,Percent Effect,"30.3 µM, […]",2.728%
NC(=O)NC(=O)CCSCc1cc(F)cc2cccnc12,Percent Effect,"30.3 µM, […]",50.58%
CC(C)CN1C[C@H]2CCN(C(=O)NC3CCCC3)CC[C@H]2S1(=O)=O,Percent Effect,"30.3 µM, […]",5.795%
Cc1noc(CCCC(=O)N2CCNC(=O)C2)n1,Percent Effect,"30.3 µM, […]",12.24%
COCC(=O)NCc1cc(=O)n2c(n1)CN(C)CCC2.O=C(O)C(F)(F)F,Percent Effect,"30.3 µM, […]",39.76%
COCCN1CCCn2c(nc(CNC(=O)COC)cc2=O)C1.O=C(O)C(F)(F)F,Percent Effect,"30.3 µM, […]",69.63%
COCC(=O)NCc1cc(=O)n2c(n1)CN(Cc1ccncc1)CCC2,Percent Effect,"30.3 µM, […]",55.54%
COCC(=O)NCc1cc(=O)n2c(n1)CN(CC1CC1)CCC2.O=C(O)C(F)(F)F,Percent Effect,"30.3 µM, […]",0.4082%
COCC(=O)NCc1cc(=O)n2c(n1)CN(Cc1ccoc1)CCC2,Percent Effect,"30.3 µM, […]",10.68%
COCC(=O)NCc1cc(=O)n2c(n1)CN(Cc1ccsc1)CCC2,Percent Effect,"30 µM, 30.03 µM",13.56%
COc1ccccc1CNC(=O)c1[nH]ncc1Cl,Percent Effect,"30.3 µM, […]",-12.27%
COc1ccc(CNC[C@@]2(COc3cccnc3)C[C@@H](O)[C@@H](O)C2)cc1.Cl,Percent Effect,"30.3 µM, […]",14.18%
Cc1nc2ccnn2c(C)c1CCC(=O)N1CCN2CCCCC2C1 (centres undefined),Percent Effect,30 µM,11.28%
O=C(C1CCCCC1)N1CCCC([C@@H]2C[C@H](C(F)F)n3ncnc3N2)C1 (some centres undefined),Percent Effect,"30.3 µM, […]",0.241%
Cc1nc(N(C)CCCc2nccn2C)c2c(C)nn(C)c2n1,Percent Effect,"30.3 µM, […]",1.733%
Cc1ccc(CN2CC[C@H]3[C@H](CC(Cn4cccn4)N3C)C2)s1.O=C(O)C(F)(F)F.O=C(O)C(F)(F)F.O=C(O)C(F)(F)F (some centres undefined),Percent Effect,"30.3 µM, […]",-11.42%
CN1CC[C@H](N(Cc2ccccc2)Cc2ccccc2)C[C@H](O)C1,Percent Effect,"30.3 µM, […]",94.14%
CN1CC[C@H](N(C)Cc2ccccc2)C[C@H](O)C1,Percent Effect,"30.3 µM, […]",20.46%
CN1CC[C@H](N(Cc2ccccc2)CC2CC2)C[C@H](O)C1,Percent Effect,"30.3 µM, […]",31.47%
CC(C)Sc1ncccc1C(=O)NCc1ccc(O)cc1,Percent Effect,30 µM,14.96%
CCN(C)S(=O)(=O)NCC(O)c1c(Cl)cccc1Cl (centres undefined),Percent Effect,"30.3 µM, […]",41.58%
CCCS(=O)(=O)NCC(O)c1c(Cl)cccc1Cl (centres undefined),Percent Effect,"30.3 µM, […]",7.191%
CCN(CC)S(=O)(=O)NCC(O)c1c(Cl)cccc1Cl (centres undefined),Percent Effect,"30.3 µM, […]",62.85%
CCCc1nc(CN2CCCC2Cn2cccn2)cs1 (centres undefined),Percent Effect,"30.3 µM, […]",31.37%
CN(C)C(=O)CC1CC2(CCN(CC3CC3)CC2)c2cc(F)ccc21.O=C(O)C(F)(F)F (centres undefined),Percent Effect,"30 µM, 30.03 µM",16.14%
CCC(=O)N1CCC2(CC1)CC(CC(=O)N(C)C)c1ccc(F)cc12 (centres undefined),Percent Effect,"30.3 µM, […]",35.94%
CCN1CCC2(CC1)CC(CC(=O)N(C)C)c1ccc(F)cc12 (centres undefined),Percent Effect,"30.3 µM, […]",64.47%
CC(=O)Nc1ccc(CNCC(O)c2ccccc2)cc1 (centres undefined),Percent Effect,"30.3 µM, […]",-2.839%
CCOc1ccc(CNCC(O)c2ccccc2)cc1Cl.Cl (centres undefined),Percent Effect,"30.3 µM, […]",14.87%
CCc1ccc(CNC(=O)NC2CCCc3c2cnn3CCO)s1 (centres undefined),Percent Effect,"30.3 µM, […]",21.53%
O=C(Cc1ccccn1)N1CCCC(c2nccn2CC2CCC2)C1 (centres undefined),Percent Effect,"30.3 µM, […]",-1.281%
CCOc1ccccc1OC1CCN(Cc2ccn(C)c(=O)c2)CC1,Percent Effect,30 µM,5.552%
CCCS(=O)(=O)N1CCC(NC(=O)c2cc3ccccc3s2)CC1,Percent Effect,"30.3 µM, […]",22.53%
CCC(=O)N1CCC2(C=C(C(=O)N(C)C)c3ccccc32)CC1,Percent Effect,"30.3 µM, […]",92.12%
CN1CCC2(C=C(C(=O)N(C)C)c3ccccc32)CC1,Percent Effect,"30.3 µM, […]",38.98%
CCN1CCC2(C=C(C(=O)N(C)C)c3ccccc32)CC1.O=C(O)C(F)(F)F,Percent Effect,"30.3 µM, […]",51.51%
CC(C)N1CCC2(C=C(C(=O)N(C)C)c3ccccc32)CC1.O=C(O)C(F)(F)F,Percent Effect,"30.3 µM, […]",-11.73%
CCC(=O)N1CCC2(C=C(C(=O)N3CCCC3)c3ccccc32)CC1,Percent Effect,"30.3 µM, […]",11.1%
CC(C)CN1CCC2(C=C(C(=O)N(C)C)c3ccccc32)CC1.O=C(O)C(F)(F)F,Percent Effect,"30.3 µM, […]",41.74%
CC(C)Cc1cc(CNc2nc(-c3cccnc3)nc3c2CNC3)no1,Percent Effect,"30.3 µM, […]",9.598%
O=C(c1cccnc1)N1CCN(CC2CC2)c2ncccc2C1,Percent Effect,"30.3 µM, […]",14.27%
O=C(c1ccoc1)N1CC[C@@H]2O[C@@H](COCc3ccccn3)CC[C@@H]21,Percent Effect,"30.3 µM, […]",-30.2%
O=C(N1CCOCC1)N1CC[C@H]2[C@@H]1CCC(=O)N2c1ccccc1,Percent Effect,"30.3 µM, […]",31.55%
O=C1CC(c2cccnc2)c2c(c(C(=O)O)cn2-c2ccccc2)N1 (centres undefined),Percent Effect,"30 µM, 30.03 µM",-20.51%
c1ccc(OCCNC2CCN(c3ncccn3)CC2)cc1,Percent Effect,"30.3 µM, […]",4.504%
CCOC(=O)C1(Cc2ccccc2-c2ccccc2OC)CCNCC1.Cl,Percent Effect,"30.3 µM, […]",51.68%
Cc1ccc(SCCN(C)C(=O)c2cn([C@H]3CC[C@@H](N)CC3)nn2)cc1,Percent Effect,"30.3 µM, […]",-26.18%
COc1cccc(CCC(=O)N2CCC[C@@H](N)[C@@H]2c2ccccc2F)c1.Cl,Percent Effect,"30.3 µM, […]",36.93%
Cc1ccccc1CC1(CO)CCCN(c2ncnc3sccc23)C1 (centres undefined),Percent Effect,"30.3 µM, […]",67.14%
COCCN(Cc1cccs1)c1nc(CCN)nc2ccccc12,Percent Effect,"30.3 µM, […]",70.83%
Cc1nn(C)c(C)c1CN1CCCC1c1nccc(CN(C)C)n1 (centres undefined),Percent Effect,"30.3 µM, […]",3.97%
CCC(C)Oc1ccc(CNCCNC(C)=O)cc1Cl (centres undefined),Percent Effect,"30.3 µM, […]",40.54%
